Bioassay records deposited in PubChem BioAssay by National Center for Advancing Translational Sciences (NCATS).
HttQ103 aggreg: inhibitors of mutant huntingtin aggregate formation in PC12 cells; PC12 HttQ103-GFP aggregates, Acumen cytometry, 40 h; 220,000 compounds, 1.1% hits; Potency, µM (doses to about 46.1 µM), without a hit: top-dose activity change, negative = inhibition, hits mostly inhibitors; active = well fitted curve in the direction sought with a large enough effect; inconclusive = small, poorly fitted or top-dose-only effect, or another doubt; inactive = no such curve, though single readings can be large; an effect the other way counts as inactive or inconclusive; also: % is scaled to controls: 0 for no effect and ±100 for the full control effect; nearly all actives have a fitted effect of over 60% in size
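PC12/HTTQ103-GFP, ecdysone-inducible; teb 100 nM; cpd qHTS titration; GFP aggregates read on laser cytometer, Ex 488/Em 500-530 nm.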
ALDH1A1 block: inhibitors of human aldehyde dehydrogenase 1A1. Potency, µM (top dose mostly 75.3 µM), for the others: at the highest dose activity, negative = inhibition, usual class: inhibitors. P00352. 220,000 compounds, 7.3% hits. Purified ALDH1A1, NADH fluorescence, propionaldehyde substrate. AID 1030;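 also: plate controls were no enzyme wells and a reference inhibitor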
Target sequence (P00352 whole entry, looked up): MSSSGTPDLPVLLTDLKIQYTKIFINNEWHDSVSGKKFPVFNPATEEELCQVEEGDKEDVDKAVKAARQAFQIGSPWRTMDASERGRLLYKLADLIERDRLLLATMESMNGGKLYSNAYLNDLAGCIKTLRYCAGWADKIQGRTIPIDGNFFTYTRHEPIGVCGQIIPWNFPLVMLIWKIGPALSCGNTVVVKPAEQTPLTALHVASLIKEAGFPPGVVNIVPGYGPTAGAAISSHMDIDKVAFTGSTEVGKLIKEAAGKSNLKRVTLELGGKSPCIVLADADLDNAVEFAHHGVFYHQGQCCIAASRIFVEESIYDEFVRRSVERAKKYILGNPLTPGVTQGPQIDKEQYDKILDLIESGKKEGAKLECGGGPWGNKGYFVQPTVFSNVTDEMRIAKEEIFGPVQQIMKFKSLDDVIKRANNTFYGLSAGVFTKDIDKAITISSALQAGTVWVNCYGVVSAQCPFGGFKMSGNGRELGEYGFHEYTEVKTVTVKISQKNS
HPGD block: blocks human HPGD enzyme activity | P15428 | purified HPGD, NADH fluorescence kinetic, PGE2 substrate | Potency, µM, inactives show at the top dose activity change, negative = inhibition, most hits filed as inhibitors | 150,000 compounds, 4.3% hits | AID 894; also: % is scaled to controls: 0 for no effect and ±100 for the full control effect
Target sequence (P15428 whole entry, looked up): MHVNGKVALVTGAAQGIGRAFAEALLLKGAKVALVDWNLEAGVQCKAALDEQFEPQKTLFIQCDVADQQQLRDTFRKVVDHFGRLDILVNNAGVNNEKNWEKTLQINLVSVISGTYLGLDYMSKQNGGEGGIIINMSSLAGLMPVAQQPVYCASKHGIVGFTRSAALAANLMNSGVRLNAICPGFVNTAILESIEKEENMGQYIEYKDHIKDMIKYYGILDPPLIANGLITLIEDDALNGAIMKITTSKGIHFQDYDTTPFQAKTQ
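20 nM HPGD preincubated 15 min at room temperature with compound in 50 mM Tris-HCl pH 8, 0.01% Tween 20. Started with 1 mM NAD+ and 30 uM prostaglandin E2; NADH fluorescence (360/450 nm) read 5 times over 30-s intervals, last minus first.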
HTT cytoprotect: Huntington cell model cytoprotection by ATP luminescence. Potency, µM (titrated, usually from 56.4 µM), for inactives: cytoprotection (ATP increase), most hits filed as activators. 230,000 compounds, 0.14% hits. PC12 HTT-Q103 induced, cytoprotection, ATP luminescence, 40 h. AID 1471; active = well fitted curve in the direction sought with a large enough effect; inconclusive = small, poorly fitted or top-dose-only effect, or another doubt; inactive = no such curve, though single readings can be large; an effect the other way counts as inactive or inconclusive; also: % of control where 0% means no effect; nearly all actives have a fitted effect of over 45% in size
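Huntington model: PC12 line, ecdysone-inducible HTTQ103 exon1–GFP, tebufenozide 100 nM. Test articles in a dose series. Endpoint luminescence from cellular ATP.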
Lamin A splicing: changes lamin A minigene splicing in HeLa cells. HeLa LMNA splicing GFP/RFP minigene ratio, 48 h. Potency, µM (doses to about 46.1 µM), for the others: top-dose ratio change, negative = inhibition, actives largely listed as inhibitors. 200,000 compounds, 0.01% hits; active = well fitted inhibition curve with a large enough effect in the signal ratio, with a control signal flat, not every such curve was filed as active; inconclusive = small, poorly fitted or top-dose-only effect, or effect the other way, or a change in a side signal; the % refers to the signal ratio; also: % is scaled to controls: 0 for no effect and ±100 for the full control effect
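S3 HeLa stable clones carrying a lamin A-EGFP splicing minigene plus DsRed2 were seeded at 600 cells/well in Opti-MEM with 2% FBS, pin-dosed and incubated 48 h at 37°C. Acumen cytometry (488 nm) gave the GFP/RFP total-intensity ratio.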
Numbers without * were called inactive; ? = inconclusive; . = no result shown; [ ] = dose if it differs, or a comment. A selection: hits, their analogues and other compounds. The true share with any hit is near 8.8%. Unless noted, calls follow the shape of the dose curve; as a rule, active = well fitted inhibition curve with a large enough effect (not every such curve was filed as active); inconclusive = small, poorly fitted or top-dose-only effect, or another doubt; inactive = no such curve, though single readings can be large or run the other way. Potency is read from the fitted curve at half-maximal effect.

SMILES	HttQ103 aggreg	ALDH1A1 block	HPGD block	HTT cytoprotect	Lamin A splicing
CCOC(=O)c1[nH]cc(-c2ccccc2)c1N1CCOCC1	-13.9%	2.82µM*	3.98µM*	5.3%[10 µM]	-18.9%
Cc1cccc(Cn2c(SCc3ccc(C(=O)NCc4ccccc4)cc3)nc3cccnc32)c1	.	.	.	.	-23.3%[46 µM]
COc1ccc(N2CCN(c3nc4ccc(C)cn4c(=O)c3C=O)CC2)cc1	16.0%	3.9%	.	-22.9%	.
Fc1ccccc1NC(=S)NNc1ncc(C(F)(F)F)cc1Cl	-79.6%	2.24µM*	-25.3%	-4.2%	-8.7%
Cc1ccc(C(C)C)cc1S(=O)(=O)NCc1cccnc1	?	20µM*	-5.1%	3.7%[10 µM]	-11.6%
O=C(CCn1nc(-c2ccccc2)c2ccccc2c1=O)N1CCN(c2ccccc2)CC1	-0.6%	22.4µM*	-11.3%	7.7%[0.074 µM]	-4.3%
N#Cc1cccc(NC(=O)N2CC[C@@]3(CCCN(C(=O)c4cccc(F)c4)C3)C2)c1	.	-3.7%	-7.9%	-30.1%	.
O=C1C(c2c(O)[nH]c3ccccc23)=Nc2ccccc21	.	15.9%	.	?	7.3%[46 µM]
COc1ccc2c(c1OC)C(=O)N1N=C(c3ccc(Cl)cc3)CC21 (configuration not stated)	6.8%	11.2µM*	-25.7%	3.6%[10 µM]	-14.9%
CCn1c(-c2cc(C3CC3)nc3ccccc23)n[nH]c1=S	?	?	12.6µM*	.	16.6%
CCOC(=O)N1CCN(C(=O)CCC(=O)N2CCOc3ccc(C)cc32)CC1	?	25.1µM*	.	-28.2%	5.5%
Cc1cc(Nc2cccc(F)c2)n2nc(-c3ccco3)nc2n1	.	.	.	.	5.7%[46 µM]
Nc1cc(Cl)ccc1N1CCCCC1	8.0%[9.22 µM]	-10.1%	.	20.5%[10 µM]	39.6%[46 µM]
O=C(CSc1ncn[nH]1)Nc1ccccc1-c1ccccc1	-7.7%	?	-8.1%	14.6%	20.7%
CCOC(=O)c1c(-c2ccccc2)csc1NC(=O)CSc1ccccc1	0.3%	?	-17.0%	5.2%[10 µM]	?
O=[N+]([O-])c1ccc(S(=O)(=O)N2CCSC2c2ccco2)cc1 (configuration not stated)	-3.6%[9.22 µM]	3.98µM*	.	11.8%[10 µM]	?
CCOC(=O)c1c(NC(=O)c2ccccc2Br)sc2c1CCc1ccccc1-2	-16.7%	?	14.1µM*	2.6%	-5.8%
COc1ccc(-n2c(C)cc(/C=C3/SC(=S)N(C)C3=O)c2C)cc1	2.2%	1µM*	-9.6%	0.4%[10 µM]	-12.8%
CCn1c(O)c(/C=N/N=C2CCCC2)c2ccc(C3=NNC(=O)CC3)cc21	5.1%	?	15.8µM*	0.5%	10.5%
COCCNC(=O)CSc1ncnc2sccc12	5.9%	-2.9%	17.8µM*	-14.1%	11.0%
Cc1nnc(NC(=O)c2sc3ccccc3c2Cl)s1	1.4%	-6.5%	-16.3%	-101.1%[10 µM]	-8.5%
COc1ccc(-c2n[nH]c(C)c2-c2cnn(-c3ccccc3)c2)c(O)c1	-0.3%	7.94µM*	-8.6%	6.5%	-16.7%
Cc1nn(C)c2c1c(C(F)(F)F)cc(=O)n2C(C)C(=O)NCCC(C)C (configuration not stated)	.	.	.	.	6.8%[46 µM]
CC1CCN(C(=O)CN2C(=O)c3cccc4cccc(c34)C2=O)CC1	0.9%	?	.	-31.8%	5.8%[46 µM]
COCc1cc(C)nc(SCC(=O)N2CCC(C)CC2)c1C#N	-14.7%	7.94µM*	-15.8%	-2.8%	0.2%
SMILES	HttQ103 aggreg	ALDH1A1 block	HPGD block	HTT cytoprotect	Lamin A splicing
Cc1cccc(/C=C2\CCC(=C3SCCCS3)C2=O)c1	6.5%	8.91µM*	-28.5%	-59.8%	0.9%
Oc1ccc(Br)cc1-c1cc(-c2ccccc2Cl)[nH]n1	-3.7%[9.22 µM]	.	.	7.1%[10 µM]	.
Cc1nn(-c2ccccc2)c(C)c1/C=N/n1c(-c2ccc(Cl)cc2)n[nH]c1=S	25.7%	?	?	-1.7%[10 µM]	-20.3%
CC(Oc1ccccc1)C(=O)Nc1ccccc1O (configuration not stated)	21.1%	3.6%	7.08µM*	19.5%	9.3%
COc1cc(OC)c2c(=O)cc(-c3ccccc3)oc2c1	13.4%[9.22 µM]	?	.	-35.4%[10 µM]	.
CC(C)CN1C(=O)CC(Sc2ccccc2C(=O)O)C1=O (configuration not stated)	25.6%	17.8µM*	-4.4%	-1.6%	-1.0%
Cc1ccc(S(=O)(=O)/N=C(\CN2CCCCC2)N2CCOCC2)cc1	21.3%	11.2µM*	-4.2%	-9.1%	16.0%
Nc1nc(=S)[nH]c2c1C1(CCCC1)Cc1ccccc1-2	-1.8%	-10.3%	12.6µM*	4.7%	3.9%
Nc1nnc(SC2CC(=O)N(c3ccccc3)C2=O)s1 (configuration not stated)	?	3.55µM*	31.6µM*	-12.3%	-2.2%
Cc1nn(C)c(C)c1NC(=O)c1ccnn1C	7.2%	17.8µM*	-7.2%	5.1%[10 µM]	10.8%
CCCCn1nnc(NC(=O)c2sc3cc(Cl)ccc3c2Cl)n1	0.631µM*	?	-25.7%	-1.5%	?
COc1ccc2c(C)cc(=S)[nH]c2c1	-2.2%	31.6µM*	.	13.2%	-3.3%[46 µM]
COC(=O)c1cc(CNC(=O)c2cccc(Cl)c2Cl)ccc1OC	18.2%	11.2%	?	.	?
CN(c1ccc(Cl)cc1)c1cc(=O)n(C)c2ccccc12	-2.6%	10.2%	7.94µM*	-36.4%	?
CCCc1cc(=O)[nH]c(SCc2nc3ccc([N+](=O)[O-])cc3[nH]2)n1	-9.0%	-15.2%	17.8µM*	6.6%[10 µM]	?
O=C(N/N=C/C=C\c1ccccc1[N+](=O)[O-])c1ccccn1	-18.6%	-13.3%	-24.8%	-1.0%[10 µM]	-5.7%
CCN(CC)c1ccc(N=Cc2ccc(N(CC)CC)cc2O)cc1	-5.2%	1.78µM*	-6.6%	-23.3%	?
Cc1cccc(CNc2cc(-c3cccc(C#N)c3)ncn2)c1	.	-6.7%	?	-21.9%	15.7%
Cc1cccc(N=Cc2[nH]c3ccc(Br)c(Cl)c3c2O)c1	-8.6%	4.47µM*	14.1µM*	22.2%[10 µM]	4.5%
COc1cc(OC)c(S(=O)(=O)NC(C)C)cc1C(=O)O	7.2%[9.22 µM]	.	.	15.4%[10 µM]	.
Cc1onc(-c2ccccc2Cl)c1C(=O)Oc1cc(F)cc(F)c1	.	.	.	.	-19.3%[46 µM]
COc1ccc(OC)c(C2=Nn3c(nnc3-c3cc(OC)c(OC)c(OC)c3)SC2)c1	25.4%	?	-28.1%	-4.9%[0.074 µM]	?
Cc1ccc(C(=O)N/C(=C/c2cn(-c3ccccc3)nc2-c2ccccc2)C(=O)O)cc1	-5.3%	11.2µM*	.	-18.6%	.
